Target: Sialic acid-binding Ig-like lectin 9 (Homo sapiens) (UniProt Q9Y336)
Experiment: Hs-Siglec9 ALPHAscreen SOP 20170721
Set-up: scale not given: direction of the effect not stated beside the values
Details: 10 µM

Chain of Sialic acid-binding Ig-like lectin 9 (Homo sapiens) (Q9Y336 whole entry): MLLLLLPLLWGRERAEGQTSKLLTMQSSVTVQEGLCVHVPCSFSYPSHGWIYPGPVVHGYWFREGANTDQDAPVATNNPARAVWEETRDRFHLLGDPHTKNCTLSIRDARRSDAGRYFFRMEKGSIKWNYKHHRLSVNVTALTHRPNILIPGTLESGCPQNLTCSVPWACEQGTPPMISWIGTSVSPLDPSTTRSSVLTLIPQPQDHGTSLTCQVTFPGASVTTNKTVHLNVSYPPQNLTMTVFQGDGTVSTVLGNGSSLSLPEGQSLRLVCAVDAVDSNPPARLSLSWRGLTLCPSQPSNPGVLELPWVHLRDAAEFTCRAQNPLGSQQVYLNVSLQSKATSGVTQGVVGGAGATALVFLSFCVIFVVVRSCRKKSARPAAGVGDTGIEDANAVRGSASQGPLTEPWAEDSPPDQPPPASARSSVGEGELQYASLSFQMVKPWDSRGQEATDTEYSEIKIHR

Row | SMILES | Percent Effect
1 | COCCN1CC[C@@H]2O[C@@H](COCC(=O)N3CCCC3)CC[C@@H]21 | 2.85%
2 | O=C(c1ccc[nH]1)N1CCCC(c2cc(C(F)(F)F)[nH]n2)C1 (stereo unspecified) | 17.4%
3 | O=C(c1coc(COc2cccc(F)c2)n1)N1CC[C@H](O)[C@@H](O)C1 | 8.13%
4 | Cc1nnc2n1CCN(CCOc1ccccc1)C2 | -0.787%
5 | c1ccc(OCCN2CCCC(c3noc(C4CC4)n3)C2)cc1 (stereo unspecified) | -3.02%
6 | Cn1ccc(CN2CCC(OCCc3ccccc3)CC2)cc1=O | -0.922%
7 | COC1COC2(CCN(Cc3ccccc3Cl)CC2)C1 (stereo unspecified) | 5.98%
8 | COc1cccc(S(=O)(=O)N2CCn3cnc(COCC4CC4)c3C2)c1 | 0.793%
9 | Cc1ncsc1C(=O)N(C)CCc1ccncc1 | 3.98%
10 | Cc1cc(C)n(C2CCCN(C(=O)Cc3csc(C)n3)C2)n1 (stereo unspecified) | 17.5%
11 | O=C(NCCNc1cnccn1)N1CCN(Cc2cccnc2)CC1 | -10.1%
12 | Cc1cc(NC(=O)NCC(C)O)n(C)n1 (stereo unspecified) | 7.06%
13 | CCc1nccn1C1CCCN(C(=O)c2cnn(C)c2C2CC2)C1 (stereo unspecified) | 1.6%
14 | CCOCC(O)CN1CCN(C(=O)c2cccnc2OC)CC1 (stereo unspecified) | 3.65%
15 | O=C(CN1CCc2cncnc2C1)NCCOc1ccccc1 | -13.3%
16 | Cc1nc(N2CCCCC2)ncc1C(=O)N1CC(C)(C)[C@@](C)(O)C1 | 7.93%
17 | c1cncc(-c2nccc(CN3CCCC3)n2)c1 | -5.74%
18 | O=C(NC1CCCC1)N1CCCC(c2nccn2Cc2ccncc2)C1 (stereo unspecified) | 9.67%
19 | Cc1cc(CN2CCOC(CN(C)c3cccnn3)C2)no1 (stereo unspecified) | -5.84%
20 | Cn1cc(CNCCn2cccn2)c(-c2cccnc2)n1 | -4.32%
21 | O=C1NC2(CCN(C(=O)c3ccccc3)CC2)CC1c1cccnc1 (stereo unspecified) | 5.92%
